In the library only some 31% were active in any assay of this set; here they are far more common.
PLAP activator = activates human placental alkaline phosphatase; P05187; AID 696; 96,000 compounds, 1.2% hits; purified PLAP enzyme, luminescent substrate read-out; stronger effect = higher value; activation fold at 20 µM; in the data active = activation fold above about 2
Target sequence (P05187 whole entry, looked up): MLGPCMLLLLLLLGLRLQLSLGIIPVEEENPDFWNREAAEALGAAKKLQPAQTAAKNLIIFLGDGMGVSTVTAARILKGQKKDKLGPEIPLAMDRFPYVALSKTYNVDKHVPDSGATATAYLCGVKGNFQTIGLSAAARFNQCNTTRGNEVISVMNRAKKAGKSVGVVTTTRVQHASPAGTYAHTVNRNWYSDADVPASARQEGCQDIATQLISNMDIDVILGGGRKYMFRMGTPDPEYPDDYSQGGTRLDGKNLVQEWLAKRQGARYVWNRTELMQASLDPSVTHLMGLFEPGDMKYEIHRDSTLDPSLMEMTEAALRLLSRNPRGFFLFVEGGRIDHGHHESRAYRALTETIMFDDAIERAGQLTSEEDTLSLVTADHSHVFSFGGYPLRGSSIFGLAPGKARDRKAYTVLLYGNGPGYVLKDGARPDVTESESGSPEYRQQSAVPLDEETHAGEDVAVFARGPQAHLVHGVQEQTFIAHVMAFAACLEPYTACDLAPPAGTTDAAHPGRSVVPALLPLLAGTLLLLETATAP
CYP2C19 inh = human CYP2C19 inhibition; P33261; CYP2C19 Supersomes, luciferin-H EGE luminescence, 30 min; inhibition, % at 5 µM; 96,000 compounds, 21% hits; AID 778;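 active = CYP2C19 inhibition above a set limit at 5 µM in the primary screen, cut at about 50% in these data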;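 also: plate controls were negative control wells for no effect and 2.5 mM tranylcypromine positive control for full effect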
CYP2C9 activ = activators of human CYP2C9; P11712; 96,000 compounds, 1.4% hits; activation factor at 5 µM; recombinant CYP2C9, luciferin-H conversion, luminescence; stronger effect = higher value; factor 1 = untreated enzyme, 0 = blocked;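 active = activation factor of 2 or more for CYP2C9 at a 5 µM dose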;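 also: 0 = sulfaphenazole-blocked wells and 1 = vehicle-only wells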
CYP2C9 inh = blocks human cytochrome P450 2C9 | P11712 | CYP2C9 Supersomes, luciferin-H conversion, luminescence | inhibition, % at 5 µM | 96,000 compounds, 20% hits;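 active = blocking of liver enzyme CYP2C9 beyond about 50% at 5 µM, limit read from the data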
CYP2C19 act = cytochrome P450 2C19 (human) activation | 96,000 tested, under 10 active | AID 1025 | P33261 | recombinant CYP2C19, luciferin-H EGE luminescence; stronger effect = higher value; 0 = fully inhibited enzyme, 1 = untreated enzyme | activation factor at 5 µM;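 active = activation factor of at least 2 at 5 µM in the primary screen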;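 also: 0 = wells with 2.5 mM tranylcypromine and 1 = vehicle-only wells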
Numbers without * were called inactive.

SMILES	PLAP activator	CYP2C19 inh	CYP2C9 activ	CYP2C9 inh	CYP2C19 act
COc1cccc2c(C)nc(Nc3nc(CSc4nnc(C)s4)cc(=O)[nH]3)nc12	0.8	4.0	1	4.1	1
COc1cccc(NS(=O)(=O)c2ccc3[nH]cc(C(=O)N(C)Cc4ccco4)c(=O)c3c2)c1	1.4	48.1	0.3	70.7*	0.5
O=C(CSc1nccc(=O)[nH]1)c1ccccc1Br	0.9	11.0	0.4	55.0*	0.9
Cc1cc(NC(=O)c2cc(S(=O)(=O)N3CCCCC3)ccc2C)n(-c2ccccn2)n1	1.4	31.6	0.4	64.4*	0.7
CC(NS(=O)(=O)c1ccc(OCC(=O)N2CCOCC2)c(Cl)c1)c1ccccc1 (centres undefined)	1.7	48.8	0.4	63.7*	0.5
CN1CCc2nc(SCC(=O)Nc3cccc(F)c3)c(C#N)c(-c3cccs3)c2C1	1	94.6*	0	100.5*	0.1
CCCC(CCC)C(=O)Nc1cccc(C(=O)O)c1	1	-5.6	1.1	-8.7	1.1
CC(/C=C1\N=C(SCc2ccccc2Cl)SC1=O)=C\c1ccccc1	0.7	24.0	0.7	30.2	0.8
COc1ccc(CNC(=O)c2ccc3c(c2)N(C)C(=O)CS3=O)cc1 (centres undefined)	1.3	-3.3	0.4	63.6*	1
CCN(CC)C(=O)C1=C(C)NC(=O)NC1c1c(F)cccc1Cl (centres undefined)	1.1	-0.3	1	-4.9	1
COC(=O)c1ccccc1N(Cc1ccccc1)S(C)(=O)=O	1.2	78.3*	0.7	29.3	0.2
COc1ccccc1NC(=O)CCCC(=O)OCC(F)(F)C(F)F	1.2	87.1*	2.8*	-181.9	0.1
Cc1ccc(-c2nn(CC(N)=O)c(=O)c3ccccc23)cc1S(=O)(=O)N(C)C	1.8	-24.4	0.4	58.8*	1.2
Cc1ccc(-c2noc(-c3ccccc3C(=O)N3CCOCC3)n2)cc1	1.4	5.9	0.9	13.1	0.9
COc1ccc(OC)c(NC(=O)CCN2CCN(Cc3ccccc3)CC2)c1	1.6	13.8	0.9	5.2	0.9
Cc1ccc(C)c(N2CCN(C(=O)CCn3c(=S)[nH]c4cc5c(cc4c3=O)OCO5)CC2)c1	1.6	42.4	0.2	78.7*	0.6
CCc1ccc(C2CC(=O)NC(SCC(=O)OC(C)C)=C2C#N)cc1 (centres undefined)	1.4	86.7*	0.1	92.8*	0.1
Cn1ncc(C#N)c1/N=C/N1CCOCC1	1.1	-13.4	1.1	-12.8	1.1
CCCCn1nnnc1SCC(=O)N1CCOCC1	1.1	37.7	1.1	-13.8	0.6
O=C(Cn1c(N2CCN(c3ccccc3)CC2)nc2ccccc21)c1ccccc1	0.9	-11.5	1.1	-10.6	1.1
Cc1nc(C(F)(F)F)c(C(=O)NC(=O)Nc2ccccc2)s1	1.1	20.7	0.8	17.8	0.8
CCOC(=O)c1cnn(-c2ccccc2)c1-n1cccc1	0.9	55.3*	0.7	27.4	0.4
C/C(N)=C(/C#N)C(=O)COC(=O)C1CCC(C(C)(C)C)CC1 (centres undefined)	1.6	89.6*	0.2	84.0*	0.1
CCCN(CCC)C(=O)CC(c1ccccc1)c1ccc(C)cc1O (centres undefined)	1.5	42.7	0.5	51.5*	0.6
O=C(CSc1nc(-c2ccccc2)c(-c2ccccc2)[nH]1)Nc1nccs1	1.2	-13.8	1	-2.7	1.1
SMILES	PLAP activator	CYP2C19 inh	CYP2C9 activ	CYP2C9 inh	CYP2C19 act
COc1cccc(CN(Cc2ccco2)C(c2ccc(F)cc2)c2nnnn2C(C)(C)C)c1 (centres undefined)	1.5	44.1	0.5	50.6*	0.6
N#Cc1c(N)nc(N2CCCC2)c(C#N)c1-c1ccc(Cl)cc1	0.9	-10.5	1.1	-8.8	1.1
CCc1ccc(C(=O)COC(=O)c2cnccn2)cc1	1.2	-16.3	1.2	-22.2	1.2
COc1ccc(N2C(=O)CC(NCc3cccc(F)c3)C2=O)cc1 (centres undefined)	1.3	12.8	0.9	11.0	0.9
CCN1c2ccccc2-c2nc3ccccc3n2C1c1cccnc1 (centres undefined)	0.9	15.3	0.3	71.1*	0.8
COc1ccc(C)cc1NC(=O)CN1CCN(c2ccc(F)cc2)CC1	1.2	77.6*	0.9	11.9	0.2
CO/N=C/NC(=O)c1c(OC)ccnc1Oc1ccccc1	1	-3.5	1.2	-16.3	1
CCOc1ccc(CN2CCC(=O)NC2=O)cc1	1	18.0	1.2	-18.9	0.8
Brc1ccc(-c2nnc3n2-c2ccccc2CC3)cc1	1.6	86.2*	0.4	62.6*	0.1
O=C(CSc1n[nH]c(-c2ccncc2)n1)NCCc1ccccc1	0.9	91.9*	0	96.8*	0.1
Cc1ccc(-c2nnc(CSc3nnc(COc4cccc5ccccc45)n3-c3ccccc3)o2)cc1	1.9	30.5	0.4	58.9*	0.7
CCCn1c(SCC(=O)NC2CCCCC2)nnc1-c1ccncc1	1	64.6*	0.9	9.6	0.4
CCn1nc(C)c(/C=N/NC(=O)c2ccc3c(c2)c(C)c(C)n3Cc2ccccc2)c1C	12.7	85.6*	0.1	88.9*	0.1
CCN1CCCC1CNCc1ccc(Cl)cc1Cl (centres undefined)	1	18.4	0.9	5.1	0.8
O=C(CN(Cc1ccc2c(c1)OCO2)C(=O)CNS(=O)(=O)c1ccccc1)NCc1ccco1	0.9	74.0*	0.7	33.6	0.3
CC(=O)NC1CSCC1OC(C)=O (centres undefined)	0.8	-9.6	1.2	-20.3	1.1
CC(C)c1ccc(CN(C(=O)c2cc3ccccc3oc2=O)C2CCS(=O)(=O)C2)cc1 (centres undefined)	1.7	15.0	0.4	62.5*	0.8
CCCCNC(=O)CCNS(=O)(=O)c1ccc(C)cc1	0.8	17.6	2.6*	-160.9	0.8
O=C1C(NS(=O)(=O)c2cccs2)=C(N2CCN(c3ccccc3)CC2)C(=O)c2ccccc21	1.3	28.6	0.4	63.2*	0.7
CCC1(C)N=c2c(c(=O)n(C)c(=O)n2C)=NO1 (centres undefined)	0.9	-14.1	1.1	-11.6	1.1
COc1ccc(C(=O)N2CCN=C2SC)cc1OC	1.1	4.5	1	-2.6	1
CCOc1ccccc1-n1c(SCC(=O)NC2CCCC2)nnc1-c1ccoc1C	1.4	67.7*	0.3	74.4*	0.3
CCOC(=O)N1CCN(c2ncnc3c2[nH]c2ccc(F)cc23)CC1	0.9	59.6*	0.5	48.7	0.4
Cc1ccc(-c2cc(C(F)F)n3ncc(C(=O)Nc4c(C)nn(Cc5ccccc5Cl)c4C)c3n2)cc1	1.2	16.9	0.1	88.9*	0.8
COc1ccc(C=O)cc1COc1ccc(Cl)cc1[N+](=O)[O-]	0.8	13.5	0.9	14.7	0.9
SMILES	PLAP activator	CYP2C19 inh	CYP2C9 activ	CYP2C9 inh	CYP2C19 act
Cc1ccccc1Cn1c(=O)n(Cc2ccco2)c(=O)c2ccccc21	0.8	28.0	1.3	-27.7	0.7
COc1cccc2c(=O)c(C/C=C(/C)Cl)c(C)[nH]c12	0.7	83.7*	0.6	35.6	0.2
COc1ccc(N(CC(=O)NN=C2CCCCCCC2)S(=O)(=O)c2ccccc2)cc1Cl	1.5	32.4	0.8	21.4	0.7
CCCC(=O)NC(=S)Nc1ccc(NC(=O)c2cccs2)cc1	0.9	51.7*	0.2	85.0*	0.5
Cc1nn(C(=O)c2ccco2)c(C)c1Sc1ccccc1	1	3.7	1	-0.4	1
COc1cc(C(=O)Nc2cccc(-c3nc4ncccc4o3)c2C)cc(OC)c1OC	1.1	-4.8	1	-1.1	1
CC1CN(c2nc3c(c(=O)n(Cc4ccc(Cl)c(Cl)c4)c(=O)n3C)n2C)CC(C)O1 (centres undefined)	1.6	-0.2	0.8	23.6	1
O=C(Nc1cc(C(F)(F)F)ccc1F)C1CCC1	1	19.1	1.3	-27.7	0.8
